Reference: PubChem BioAssay (NCATS)
Values without a mark were called inactive. Records with an inconclusive call do not appear. Entries that show only a call come without a potency. Activity calls are given as the source filed them. The call rests on the fitted dose curve; in most records, active means well fitted curve in the direction sought with a large enough effect; inconclusive means small, poorly fitted or top-dose-only effect, or another doubt; inactive means no such curve, though single readings can be large; an effect the other way counts as inactive or inconclusive.

Key:
[1] = Inducers of the Endoplasmic Reticulum Stress Response (ERSR) in human glioma: Validation (AID 504836)
Method in brief: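 ERSR induction read as luciferase luminescence (Bright-Glo, 10 min at room temperature) in stably transfected human U87-MG glioma cells exposed to compounds for 16 h, using GRP78 as sensor.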

[2] = molecular target: Ubiquitin carboxyl-terminal hydrolase 1 (Homo sapiens) (UniProt O94782); assay: Inhibitors of USP1/UAF1: Pilot qHTS (AID 504865);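 further: rhodamine fluorescence freed from ubiquitin-rhodamine substrate followed over time; top concentration of the series differs between compounds; nearly all actives have a fitted effect of over 35% in size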
Chain of Ubiquitin carboxyl-terminal hydrolase 1 (Homo sapiens) (O94782 whole entry, looked up): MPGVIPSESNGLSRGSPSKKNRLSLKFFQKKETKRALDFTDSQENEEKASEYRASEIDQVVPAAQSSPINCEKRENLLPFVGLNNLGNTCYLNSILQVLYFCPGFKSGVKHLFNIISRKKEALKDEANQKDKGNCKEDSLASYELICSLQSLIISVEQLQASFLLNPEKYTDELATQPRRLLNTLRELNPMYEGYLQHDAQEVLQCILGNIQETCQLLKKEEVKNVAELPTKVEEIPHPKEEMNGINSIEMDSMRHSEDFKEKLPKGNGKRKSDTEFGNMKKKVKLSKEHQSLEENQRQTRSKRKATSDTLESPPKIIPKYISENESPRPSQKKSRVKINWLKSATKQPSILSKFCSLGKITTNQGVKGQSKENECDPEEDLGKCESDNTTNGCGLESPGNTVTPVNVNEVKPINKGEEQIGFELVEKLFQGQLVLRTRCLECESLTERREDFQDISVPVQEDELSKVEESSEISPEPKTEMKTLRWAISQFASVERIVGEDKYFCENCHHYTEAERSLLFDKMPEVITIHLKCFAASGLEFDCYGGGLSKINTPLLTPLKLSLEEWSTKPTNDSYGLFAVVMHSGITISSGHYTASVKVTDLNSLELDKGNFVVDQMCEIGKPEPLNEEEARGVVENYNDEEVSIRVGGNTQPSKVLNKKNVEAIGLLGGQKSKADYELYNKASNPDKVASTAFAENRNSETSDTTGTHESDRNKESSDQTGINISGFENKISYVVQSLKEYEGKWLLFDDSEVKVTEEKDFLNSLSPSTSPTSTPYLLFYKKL
Method in brief: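 Kinetic fluorescence assay: 1nM USP1/UAF1, 15 min compound preincubation, then 150nM Ub-Rho; 480/540 nm.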

## NC12CC3CC(CC(C3)C1)C2
[1]
  outcome: inactive

## O=NN(CCCl)C(=O)NCCCl
[1]
  outcome: inactive

## CCCNCC(O)COc1ccccc1C(=O)CCc1ccccc1 (configuration not stated)
[1]
  outcome: inactive

## CN(C)CC[C@@H](c1ccc(Br)cc1)c1ccccn1
[1]
  outcome: inactive

## O=C1CCC(N2C(=O)c3ccccc3C2=O)C(=O)N1 (configuration not stated)
[1]
  outcome: inactive

## Cn1cnc([N+](=O)[O-])c1Sc1ncnc2nc[nH]c12
[1]
  outcome: inactive

## CC/C(=C(\c1ccccc1)c1ccc(OCCN(C)C)cc1)c1ccccc1
[1]
  outcome: inactive

## O=C1CCc2cc(OCCCCc3nnnn3C3CCCCC3)ccc2N1
[1]
  outcome: inactive

## CN1CCN(CCCN2c3ccccc3Sc3ccc(C(F)(F)F)cc32)CC1
[1]
  outcome: inactive

## O=C(NCCN1CCOCC1)c1ccc(Cl)cc1
[1]
  outcome: inactive

## COc1ccccc1OCC(O)CN1CCN(CC(=O)Nc2c(C)cccc2C)CC1 (configuration not stated)
[1]
  outcome: inactive

## NNc1nncc2ccccc12
[1]
  outcome: inactive

## O=C(c1ccc(OCCN2CCCCC2)cc1)c1c(-c2ccc(O)cc2)sc2cc(O)ccc12
[1]
  outcome: inactive

## CC(C)(C(=O)O)c1ccc(C(O)CCCN2CCC(C(O)(c3ccccc3)c3ccccc3)CC2)cc1 (configuration not stated)
[1]
  outcome: inactive

## Cc1oncc1C(=O)Nc1ccc(C(F)(F)F)cc1
[1]
  outcome: inactive

## CNCCCN1c2ccccc2CCc2ccccc21
[1]
  outcome: inactive

## CC(CN(C)C)CN1c2ccccc2CCc2ccccc21 (configuration not stated)
[1]
  outcome: inactive

## O=C1N=C(O)CN1/N=C/c1ccc(-c2ccc([N+](=O)[O-])cc2)o1
[1]
  outcome: inactive

## CN1CC(=O)N/C1=N/C(=O)Nc1cccc(Cl)c1
[1]
  outcome: inactive

## CCCC(CCC)C(=O)O
[1]
  outcome: inactive

## N[C@@H]1CONC1=O
[1]
  outcome: inactive

## COCCCC/C(=N\OCCN)c1ccc(C(F)(F)F)cc1
[1]
  outcome: inactive

## O=C(O)COCCN1CCN(C(c2ccccc2)c2ccc(Cl)cc2)CC1 (configuration not stated)
[1]
  outcome: inactive

## O=C1Cc2cc(CCN3CCN(c4nsc5ccccc45)CC3)c(Cl)cc2N1
[1]
  outcome: inactive

## CN1CCN(C2=Nc3ccccc3Oc3ccc(Cl)cc32)CC1
[1]
  outcome: inactive

## CC(=O)CCCCn1c(=O)c2c(ncn2C)n(C)c1=O
[1]
  outcome: inactive

## COc1ccc([C@@H]2Sc3ccccc3N(CCN(C)C)C(=O)[C@@H]2OC(C)=O)cc1
[1]
  outcome: inactive

## CC(=O)O[C@]1(C(C)=O)CC[C@H]2[C@@H]3C=C(Cl)C4=CC(=O)[C@@H]5C[C@@H]5[C@]4(C)[C@H]3CC[C@@]21C
[1]
  outcome: inactive

## CCCCc1oc2ccccc2c1C(=O)c1cc(I)c(OCCN(CC)CC)c(I)c1
[1]
  outcome: inactive

## CCOC(=O)N1CCC(=C2c3ccc(Cl)cc3CCc3cccnc32)CC1
[1]
  outcome: inactive

## CC(C)NCC(O)COc1cccc2[nH]ccc12 (configuration not stated)
[1]
  outcome: inactive

## CN(C)CCCN1c2ccccc2CCc2ccc(Cl)cc21
[1]
  outcome: inactive

## C[C@]12CC[C@@H]3c4ccc(O)cc4C[C@@H](CCCCCCCCCS(=O)CCCC(F)(F)C(F)(F)F)[C@H]3[C@@H]1CC[C@@H]2O (some centres not stated)
[1]
  outcome: inactive
[2]
  Potency: inactive

## NS(=O)(=O)c1cc2c(cc1Cl)NC=NS2(=O)=O
[1]
  outcome: inactive

## O=C1NC(=O)C(c2ccccc2)(c2ccccc2)N1
[1]
  outcome: inactive

## CCCN(CCC)CCc1cccc2c1CC(=O)N2
[1]
  outcome: inactive
